Compound activity from PubChem BioAssay.
CtBP-E1A inh: qHTS Assay for Inhibitors of the CtBP/E1A Interaction; CtBP / adenovirus E1A interaction (AlphaScreen); AlphaScreen GST-E1A/His-CtBP binding, 1536-well; stronger effect = lower value; activity change, % (concentration not given with the values); 340,000 tested, 0.49% active; AID 651724, 2012; in the data active = activity change below about -65%; inconclusive = mostly about -30% to -63%
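Steps: dispense buffer (Tris pH 8.0, NaCl 300 mM, TCEP 1 mM, BSA, Tween 20); add 5X protein mix (GST-E1A, His-CtBP, 125 nM each); pin 23 nL compound; 2 h at 37 °C, dark; add 5X beads (50 ug/mL); 1 h; read.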
Gal4-VP16 FLuc: VP16 counterscreen qHTS for inhibitors of ROR gamma transcriptional activity; 310,000 tested, 3.5% active; Potency, µM (top dose mostly 53.6 µM), inactives show top-dose activity, negative = inhibition, hits mostly inhibitors; AID 2546, 2010; Drosophila S2 Gal4-VP16 UAS-luciferase, luminescence, 20 h;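 note: Gal4-VP16 expression switched on by copper sulfate through the metallothionein promoter; potency is the fitted concentration of half-maximal effect; nearly all actives have a fitted effect of over 50% in size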
PKM2 act: qHTS Assay for Activators of Human Muscle isoform 2 Pyruvate Kinase; Pyruvate kinase PKM (Homo sapiens), P14618; purified PKM2, Kinase-Glo ATP luminescence, activation; response scale: 0% is enzyme alone, no compound; Potency, µM (titrated, usually from 57.5 µM), inactives show at the highest dose activation, hits mostly activators; 260,000 tested, 0.34% active; AID 1631, 2009; note: potency is the fitted concentration of half-maximal effect; nearly all actives have a fitted effect of over 55% in size
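ATP formation by purified human PK-M2, quantified via coupled luciferase luminescence after 1 h at room temperature with 0.1 mM ADP and 0.5 mM PEP final.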
Six1-Eya2 inh: qHTS Assay for Inhibitors of the Six1/Eya2 Interaction; AID 651725, 2012; Homeobox protein SIX1 (Homo sapiens) + Protein phosphatase EYA2 (Homo sapiens), …; AlphaScreen GST-Six1/His-Eya2 binding, biochemical; stronger effect = lower value; activity change, % (concentration not given with the values); 360,000 tested, 0.56% active; in the data active = activity change below about -65%; inconclusive = mostly about -30% to -63%
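AlphaScreen luminescence read after one hour at 37 °C in darkness. Pin-transferred compounds met GST-Six1 and His-Eya2 protein (5X stock 250 nM/500 nM) plus glutathione donor and Ni-chelate acceptor beads (5X, 50 ug/mL).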
RORgamma inh: qHTS for inhibitors of ROR gamma transcriptional activity; Nuclear receptor ROR-gamma (Mus musculus), P51450; Drosophila S2 Gal4-RORgamma UAS-luciferase reporter, 20 h; Potency, µM (series often up to 53.6 µM), inactives show top-dose activity change, negative = inhibition, usual class: inhibitors; 310,000 tested, 5.4% active; note: potency is the fitted concentration of half-maximal effect; nearly all actives have a fitted effect of over 60% in size
Target sequence (P51450 whole entry, looked up, the tested form may be a part): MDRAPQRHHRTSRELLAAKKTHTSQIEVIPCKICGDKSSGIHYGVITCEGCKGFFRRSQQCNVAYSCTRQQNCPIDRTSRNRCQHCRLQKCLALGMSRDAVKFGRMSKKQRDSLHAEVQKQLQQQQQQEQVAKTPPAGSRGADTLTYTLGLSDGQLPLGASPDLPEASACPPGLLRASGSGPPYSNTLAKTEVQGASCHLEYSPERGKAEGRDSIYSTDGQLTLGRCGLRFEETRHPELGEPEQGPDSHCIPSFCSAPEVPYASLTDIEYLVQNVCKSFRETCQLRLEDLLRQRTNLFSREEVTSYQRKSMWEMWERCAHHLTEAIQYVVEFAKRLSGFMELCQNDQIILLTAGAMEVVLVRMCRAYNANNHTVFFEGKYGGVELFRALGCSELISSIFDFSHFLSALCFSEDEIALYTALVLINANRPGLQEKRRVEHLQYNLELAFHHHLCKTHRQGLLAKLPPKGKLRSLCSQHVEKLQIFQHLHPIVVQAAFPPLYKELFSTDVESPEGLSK
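A Gal4/UAS one-hybrid system in insect cells: metallothionein-promoter Gal4–ROR gamma fusion plus Photinus luciferase reporter. Copper sulfate 700 uM final, 20 hr ambient incubation, luminescent detection after 10 min with reagent.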
* = called active by the depositor; u = inconclusive; x = no result given; [ ] = remark or other dose. Compounds with a hit are over-represented: about 5.6% of the library has one in this group of screens. Unless noted, calls come from the whole dose curve; as a rule, active = well fitted curve in the direction sought with a large enough effect; inconclusive = small, poorly fitted or top-dose-only effect, or another doubt; inactive = no such curve, though single readings can be large; an effect the other way counts as inactive or inconclusive. % is set by controls: 0 for no effect and ±100 for the full control effect.

SMILES	CtBP-E1A inh	Gal4-VP16 FLuc	PKM2 act	Six1-Eya2 inh	RORgamma inh
COc1ccc(/[N+]([O-])=C/c2ccoc2)cc1	-7	x	x	-2	x
Nc1ccc(-c2nc3ccc(N)cc3o2)cc1	-3	11µM*	-20%	-2	u
COc1cccc(-n2c(C)c3c(OC)cccc(=O)c3c2C)c1	-5	u	-15%	-6	6.3µM*
CCNC(=S)N1CCC(n2cnc3ccccc32)CC1	3	-13%	6%	9	-8%
O=C(O)C1CCC(Cn2c(SCc3cc(=O)n4cc(Cl)ccc4n3)nc3ccsc3c2=O)CC1 (stereo not drawn)	x	-4%	13%	6	29%
COCCCNC(=O)c1ccc2c(=O)n(Cc3ccccc3OC)c(=S)[nH]c2c1	2	-4%	x	7	-3%
COc1cccc(N2CC(C(=O)Nc3nnc(SCC(=O)NCc4ccco4)s3)CC2=O)c1 (stereo not drawn)	-18	-4%	1%	-16	-12%
S=c1[nH]nc(-c2ccco2)n1/N=C/c1cccc(Cl)c1	-18	-16%	5%	-18	14µM*
CCn1c(=N)n(CC(=O)C(C)(C)C)c2ccccc21	0	3.2µM*	-14%	-6	u
CCOC(=O)c1ccccc1NC(=O)C1CC(=O)N(C2CCCC2)C1 (stereo not drawn)	7	x	x	3	x
CC(=O)Nc1ccc(S(=O)(=O)N2CCC(c3nnc(-c4ccc(C)cc4)o3)CC2)cc1	-8	u	10%	-1	14µM*
COc1cc(OC)c2cc(C(=O)N[C@@H](Cc3ccccc3)C(=O)O)n(C)c2c1	-4	1%	x	6	-14%
CCOC(=O)[C@@H]1[C@H]2COc3cc(OC)ccc3[C@@H]2N2C(=O)N(c3ccccc3)C(=O)[C@]12C	-10	x	x	2	x
CC(C)(C)NC(=O)NC(=O)CSc1ccc(S(=O)(=O)N2CCCCC2)cn1	-6	x	x	0	x
C#CCOCCOCCOCCNc1nc(N2CCN(C(=O)[C@H](CCC(=O)O)n3cc([C@@H](N)[C@H](C)CC)nn3)CC2)nc(N2CCN(C(=O)[C@H](CCC(=O)O)n3cc([C@@H](N)CC(N)=O)nn3)CC2)n1	-4	x	x	-8	x
O=S(=O)(O)c1ccc2c(c1)-c1nc-2nc2[nH]c(nc3nc(nc4[nH]c(n1)c1ccc(S(=O)(=O)O)cc41)-c1ccc(S(=O)(=O)O)cc1-3)c1ccc(S(=O)(=O)O)cc21	x	-24%	x	x	-39%
CCCOc1ccc(S(=O)(=O)n2cc(F)c(=O)[nH]c2=O)cc1	4	-3%	12%	-1	u
O=C(O)c1ccc2c(c1Nc1ccccc1)C(=O)c1ccccc1C2=O	u	-7%	-28%	-66*	12%
CC(C)(C)c1ccc(OCCNC(=S)Nc2ccccc2)cc1	-6	-3%	0%	0	-25%
Cc1ccccc1C(=O)NNC(=O)Nc1ccccc1	x	-4%	5%	x	-34%
O=C(NC(=S)Nc1ccccc1O)c1cccnc1	1	u	-10%	5	11µM*
Cc1cccc(NC(=S)N(C)C2CCCCC2)c1	2	18µM*	x	3	11µM*
Cc1nn(C)cc1/C=N/NC(=O)C1(O)c2ccccc2-c2ccccc21	2	3.5µM*	-3%	8	-21%
O=C(CCl)N1N=C(c2ccco2)CC1c1ccco1 (stereo not drawn)	-9	u	8%	u	10µM*
COCCNC(=O)C/C(C)=N/NC(=O)C(=O)NC1CCCCC1	-1	4%	-4%	3	-15%
SMILES	CtBP-E1A inh	Gal4-VP16 FLuc	PKM2 act	Six1-Eya2 inh	RORgamma inh
O=C(Oc1ccc(C(=S)N2CCOCC2)cc1)c1ccc([N+](=O)[O-])cc1	x	2%	0%	-83*	7%
Cc1nn(C)c(C)c1CN(C)S(=O)(=O)c1ccc2ccccc2c1	-5	5µM*	1%	5	u
Cc1c(N2C(=O)/C(=C3/C(=O)N(C)c4ccccc43)SC2=S)c(=O)n(-c2ccccc2)n1C	8	9%	-8%	2	7.9µM*
CCOC(=O)c1sc2nc3c(SCCC#N)cc(C(=O)c4cc(F)ccc4O)cn3c(=O)c2c1C	-6	4%	3%	0	-14%
C=CCOc1c(Cl)cc(CNn2cn[nH]c2=S)cc1OC	x	u	-20%	1	8.9µM*
CCCCc1ccc(NC(=S)N2CCN(C)CC2)cc1	x	u	-2%	-3	11µM*
Cc1ccc(-n2c(C3CC3c3ccc(Cl)cc3)n[nH]c2=S)cc1 (stereo not drawn)	28	5.6µM*	1%	7	2.8µM*
O=S1(=O)Nc2c(ccc3cccnc23)-c2ccccc21	-89*	2.5µM*	0%	-91*	1.3µM*
CCCn1c(=O)c(C(=O)NCc2ccc3c(c2)OCO3)c(O)c2ccccc21	x	u	2%	7	13µM*
Cc1ccc(-n2ncc3c(NNC(=O)Cc4ccccc4)ncnc32)cc1	3	u	-1%	4	13µM*
COc1ccc(C(CNC(=O)c2cccc(S(=O)(=O)Nc3cccc(C)c3)c2)N2CCOCC2)cc1 (stereo not drawn)	6	x	x	-3	x
Cc1cc(O)c(C)c2sc(N)nc12	x	3%	x	x	15%
COc1cc(C(=O)O/N=C(\N)c2ccccn2)cc(OC)c1OC	x	26%	-3%	1	-39%
O=C(CC1OC(=O)c2ccccc21)Nc1cc(S(=O)(=O)N2CCOCC2)ccc1OCC(F)(F)F (stereo not drawn)	-3	x	x	5	x
S=c1[nH]nc(-c2cccnc2)n1/N=C/C=C/c1ccccc1	x	u	-16%	5	4.5µM*
COc1cc2c(cc1NC(=S)NC(=O)/C=C/c1ccco1)oc1ccccc12	4	5µM*	0%	-1	3.2µM*
c1ccc2c(c1)CNc1ccccc1-2	0	x	x	7	x
CCOC(=O)C1CCN(S(=O)(=O)c2cccc(-c3cn4cc(C)ccc4n3)c2)CC1	0	18µM*	5%	-3	-19%
COc1cc(/C=N/Nc2ncc(C(F)(F)F)cc2Cl)cc(OC)c1O	1	20µM*	0%	-2	11µM*
OC(c1ccc(CN2CCCCC2)cc1)c1ncc(-c2ccccc2)[nH]1 (stereo not drawn)	-28	x	x	5	x
Cc1ccccc1C1C(C#N)=C2N=C(N)c3c(sc4c3CCCCC4)N2C2=C1C(=O)CC(C)(C)C2 (stereo not drawn)	-7	u	6%	-8	13µM*
O=C(Nc1ccccc1C(=O)O)c1ccc(NC(=O)C2CC2)cc1	u	3%	2%	-81*	-26%
NNc1nc(-c2ccccc2)nc(-c2ccccc2)c1Br	x	x	x	-1	x
CCCCC(=O)Nc1ccc(C(=O)NNC(=S)NC(=O)c2cccs2)cc1	-2	8.9µM*	0%	1	7.9µM*
COc1ccc(C(=O)Nc2ccccc2C(=O)N/N=C/c2ccco2)cc1	0	10µM*	-59%	-3	2µM*
Cc1ccc(NC(=O)CCN2CCN(C/C=C/c3ccccc3)CC2)cc1C	-1	-19%	5%	-1	18%
